GALC G270D act = enhancers of human galactocerebrosidase G270D mutant activity in cells | P54803 | 145M-Twi-hGALC-G270D cells (Twitcher mouse brain line with human GALC G270D), HMU-beta-Gal fluorescence, 48 h | Potency, µM (titrated, usually from 57.5 µM), hits mostly activators | 0.1% of 45,000 active; note: potency is the fitted concentration of half-maximal effect; 0% is about no effect; nearly all actives have a fitted effect of over 65% in size
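Fluorogenic HMU-b-Gal hydrolysis (0.1 mM final, pH 5.2 citrate-phosphate with 1 mg/mL sodium taurocholate; carbonate stop buffer) measures mutant GALC activity after compound treatment of live 145M-Twi Twitcher brain cells stably carrying human GALC-G270D, with wild-type GALC line alongside; activation sought.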
B2AR arrestin ag = ADRB2 beta-arrestin recruitment; P07550; HTLA Tango cells, beta-arrestin recruitment, luciferase luminescence, 18 h; Potency, µM (series often up to 46.1 µM), actives largely listed as activators; 44,000 tested, under 10 active; AID 1347077;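 note: potency is the fitted concentration of half-maximal effect; 0% = DMSO and full agonism = EC100 isoproterenol or metaproterenol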
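Luminescence read-out: arrestin recruitment to recombinant beta2-AR releases tTA, inducing luciferase. Cells exposed 18 hr at 37 degrees C to up to 46 microM compound; %Activity from corrected signal, concentration-response curves classified by r2, magnitude and efficacy.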
GALK inh = GALK (human) enzyme inhibition; P51570; recombinant GALK, Kinase-Glo ATP luminescence, 1 h; Potency, µM (doses to about 57.5 µM), inactives show at the top dose activity, negative = inhibition, actives largely listed as inhibitors; 44,000 tested, under 10 active;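 note: plate controls were full GALK reaction for no effect and reaction lacking GALK for full effect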
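5 nM GALK; 35 uM ATP; 100 uM D-galactose; 20 mM HEPES pH 8.0, 5 mM MgCl2, 60 mM NaCl, 1 mM DTT, 0.01% BSA; 1 h RT; Kinase-Glo Plus luminescence.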
GPR32 ag = GPR32 (DRV1) agonism, beta-arrestin recruitment; O75388; CHO-K1 GPR32 beta-arrestin PathHunter luminescence, 90 min; zero percent set by DMSO-only wells; activation, % at 76.9 µM; 2.5% of 48,000 active;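 active = activation of at least 60% and not above a set upper limit, about 1 call in 100 departs from these limits; inconclusive = activation of 40% to 60%, or above that upper limit; inactive = activation under 40%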; note: 0% is about no effect
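Agonism was scored as beta-arrestin recruitment to ProLink-fused GPR32 in stably transfected CHO-K1 cells, giving a chemiluminescent beta-Gal signal; compounds were incubated 90 min at 37 °C.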
NTMT1 inh = inhibitors of human N-terminal methyltransferase NTMT1 | AID 1645870 | Potency, µM (highest dose often 114 µM), without a hit: at the highest dose activity change, negative = inhibition, usual class: inhibitors | NTMT1 MTase-Glo SAH luminescence, purified enzyme | 2.5% of 59,000 active;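 note: potency is the fitted concentration of half-maximal effect; plate controls were DMSO vehicle for no effect and no enzyme for full effect; nearly all actives have a fitted effect of over 65% in size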
Target sequence (Q9BV86 whole entry, looked up): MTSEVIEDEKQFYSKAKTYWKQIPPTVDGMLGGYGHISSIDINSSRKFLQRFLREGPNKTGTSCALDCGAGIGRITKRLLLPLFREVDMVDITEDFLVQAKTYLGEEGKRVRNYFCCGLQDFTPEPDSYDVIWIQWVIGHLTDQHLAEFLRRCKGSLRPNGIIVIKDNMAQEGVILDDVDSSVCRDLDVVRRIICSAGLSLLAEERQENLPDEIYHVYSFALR
Starred values were filed as active, the others as inactive; i = inactive; ? = inconclusive; . = not tested or not shown; ! = a repeat was not active; [ ] = dose if it differs, or a comment. Shown are actives, neighbours in structure and some others; about 3.6% of the full set was active somewhere. Unless noted, calls come from the whole dose curve; as a rule, active = well fitted curve in the direction sought with a large enough effect; inconclusive = small, poorly fitted or top-dose-only effect, or another doubt; inactive = no such curve, though single readings can be large; an effect the other way counts as inactive or inconclusive.

SMILES	GALC G270D act	B2AR arrestin ag	GALK inh	GPR32 ag	NTMT1 inh
CC(C)(C)c1cnc(CSc2cnc(NC(=O)C3CCNCC3)s2)o1	.	.	.	.	50.1µM*!
CC(=O)N1CCN(CCOc2ccc(C3CCN(C4=Nn5c(nnc5C(F)(F)F)CC4)CC3)cc2)CC1	.	.	.	.	3.4%[57.5 µM]
CCOc1ccc(NS(=O)(=O)c2ccc3c(c2)NC(=O)CCS3)cc1	i	i	-0.3%	74.7*	-15.7%
COc1ccc(NS(=O)(=O)c2ccc3[nH]c4c(c3c2)CCCC4)cc1Cl	i	i	-2.8%	89.6*	-3.9%
O=C(NCCc1ccc2c(c1)OCO2)c1cc2sccc2[nH]1	.	.	.	.	-2.2%
Cc1cccc(NC(=O)c2sc3nc4c(cc3c2N)CN(C(C)C)CC4)c1	i	i	1.2%	-3.4	?
Cc1ccc(C)c2sc(N3CCN(C(=O)c4ccco4)CC3)nc12	i	i	2.2%	87.8*	-6.7%
Cc1cc(OCCCS(C)(=O)=O)cc(C)c1-c1cccc(COc2ccc3c(c2)OC[C@H]3CC(=O)O)c1	.	.	.	.	79.4µM*!
COc1ccccc1NC(=O)c1sc2nc3c(cc2c1N)CCCCCC3	11.2µM*	i	-2.6%	31.4	7.6%
Cc1ccc2onc(CNC(=O)N3CCN(c4cccc(C(F)(F)F)c4)CC3)c2c1	i	i	-0.4%	10.5	15.9%
CCC(C)NC(=O)c1ccc2c(c1)sc1nc(-c3ccc(OC)cc3)cn12 (stereo not given)	i	i	0.1%	80.5*	8.4%
CS(=O)(=O)c1ccc(C(=O)OCC(=O)N2CCN(C3CCCCC3)CC2)cc1[N+](=O)[O-]	.	.	.	.	-4.9%
COc1cc(OC)c(NC(=O)Nc2cccc(OCc3cc(=O)n4ccccc4n3)c2)cc1Cl	i	i	2.6%	-9.2	79.4µM*
CCOc1ccc(C(=O)Oc2ccc(-c3nc4ccccc4[nH]3)cc2)cc1	.	.	.	.	11.8%
Nc1ncnc2c1ncn2[C@@H]1O[C@H](CN[S+](=O)([O-])NC(=O)c2cccc(-c3noc(-c4ccccc4F)n3)c2)[C@@H](O)[C@H]1O	.	.	.	.	0.891µM*
N#Cc1ccc(NC(=O)Nc2nnc(-c3ccncc3)s2)cc1	.	.	.	.	-13.4%
Cc1cccc(C(=O)Nc2nnc(S(=O)(=O)N3CCC(C)CC3)s2)c1	i	i	0.7%	68.5*	3.6%
CCOC(=O)c1[nH]c(C)c(C(=O)NCc2cccc(OC)c2)c1C	i	i	-0.1%	61.0*	-5.3%
Nc1ccc2c(c1)CN1C(=O)c3ccccc3C1=N2	i	.	.	13.6	12.6µM*
O=C(NCCc1csc2nc(-c3cccc(F)c3)nn12)c1ccc(Br)o1	i	i	-0.4%	97.1*	-11.7%
Nc1c(C(=O)Nc2ccccc2F)sc2nc3c(cc12)CCCCCC3	i	i	-13.5%	71.8*	7.0%
CCOC(=O)CSc1nc2ccc(NC(=O)COc3ccccc3C)cc2s1	i	i	-7.7%	75.2*	6.9%
Fc1cnc(-c2ccccc2C(F)F)nc1NCc1ccc(-n2ccnn2)cc1	.	.	.	.	-9.4%
CCOC(=O)c1ccc(NS(=O)(=O)c2ccc(Br)s2)cc1	i	i	2.3%	65.6*	?
Ic1ccc(N2CCN(Cc3c[nH]c4ncccc34)CC2)cc1	.	.	.	76.1*	.
SMILES	GALC G270D act	B2AR arrestin ag	GALK inh	GPR32 ag	NTMT1 inh
CN(Cc1ccc(-c2ccccc2)cc1)c1nc(-c2ccccc2C(F)(F)F)nc2ccccc12	.	.	.	.	-0.5%
Cc1ccc(N(CC2=NCCN2)c2cccc(O)c2)cc1	i	.	.	-9.9	89.1µM*!
COc1cc(OC)c(C2Nc3ccccc3-c3nnc(SCc4ccccc4)nc3O2)cc1OC (stereo not given)	i	i	?	64.1*	2.9%
O=C(Nc1ccc(F)c(C(F)(F)F)c1)Nc1nnc(-c2ccncc2)o1	.	.	.	.	13.9%
COc1ccc(C(=O)CSc2nc(C)cc(C)c2C(=O)Nc2ccccc2C)cc1	i	i	2.0%	-20.8	2.82µM*
O=C(CSc1nnc(-c2ccccc2Br)n1-c1ccccc1)c1ccc(F)cc1	i	i	-0.8%	60.2*	-18.1%
Fc1cnc(-c2ccccc2C(F)F)nc1NCC1CCN(c2cnccn2)C1 (stereo not given)	.	.	.	.	-0.6%

Compound activity (PubChem)
